# Experimental data published in the supplement of paper PMC8728848.
# This is one part of a sample in which the strongest signals are shown more often than they occur.
# B1: MCL (Mus musculus), Q9Z2H6 (protein)
# chain: MWLEESQMKSKGTRHPQLIPCVFAVVSISFLSACFISTCLVTHHYFLRWTRGSVVKLSDYHTRVTCIREEPQPGATGGTWTCCPVSWRAFQSNCYFPLNDNQTWHESERNCSGMSSHLVTINTEAEQNFVTQLLDKRFSYFLGLADENVEGQWQWVDKTPFNPHTVFWEKGESNDFMEEDCVVLVHVHEKWVWNDFPCHFEVRRICKLPGITFNWKPSK
# How the values were obtained:
# Assay in all cases: glycan array binding signal (z-score within array); higher = stronger binding
# Settings in all cases: glycan notation: IUPAC condensed, linker removed
# [1] = target: Fuc(a1-2)[Gal(a1-3)]Gal(b1-4)Glc
# How it was run: (§1)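 Negative Z-scores can be read as non-binding. The Z-score is calculated within each array and then averaged across arrays of one protein sequence at different concentrations or buffers and across linkers. Arrays, 3228 in all, were curated from the Consortium for Functional Glycomics database and kept only where the protein sequence was available.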
# [2] = target: Fuc(a1-2)[Gal(a1-3)]Gal(b1-4)[Fuc(a1-3)]GlcNAc
# How it was run: as §1
# [3] = target: Fuc(a1-2)[GalNAc(a1-3)]Gal
# How it was run: as §1
# [4] = target: Fuc(a1-2)[GalNAc(a1-3)]Gal(b1-3)GlcNAc
# How it was run: as §1
# [5] = target: Fuc(a1-3)[Gal(b1-4)]GlcNAc(b1-2)Man(a1-6)[Gal(b1-4)GlcNAc(b1-2)Man(a1-3)]Man(b1-4)GlcNAc(b1-4)GlcNAc
# How it was run: as §1
# [6] = target: Fuc(a1-3)[Gal(b1-4)]GlcNAc(b1-3)Gal(b1-3)[Fuc(a1-4)]GlcNAc
# How it was run: as §1
# [7] = target: Fuc(a1-3)[Gal(b1-4)]GlcNAc6S
# How it was run: as §1
# Fuc(b1-3)GlcNAc = target: Fuc(b1-3)GlcNAc
# How it was run: as §1
# Gal(a1-3)Gal(b1-3)GlcNAc = target: Gal(a1-3)Gal(b1-3)GlcNAc
# How it was run: as §1
# Gal(a1-3)Gal(b1-4)GlcNAc = target: Gal(a1-3)Gal(b1-4)GlcNAc
# How it was run: as §1
# Gal(b1-2)Gal = target: Gal(b1-2)Gal
# How it was run: as §1
# Gal(b1-3)Gal = target: Gal(b1-3)Gal
# How it was run: as §1
# Gal(b1-3)GlcNAc = target: Gal(b1-3)GlcNAc
# How it was run: as §1
# [8] = target: Gal(b1-3)GlcNAc(b1-2)Man(a1-3)[Gal(b1-3)GlcNAc(b1-2)Man(a1-6)]Man(b1-4)GlcNAc(b1-4)GlcNAc
# How it was run: as §1
# [9] = target: Gal(b1-4)GlcNAc(b1-3)Gal(b1-4)Glc
# How it was run: as §1
# [10] = target: Gal3S(b1-3)[Fuc(a1-4)]GlcNAc
# How it was run: as §1
# Gal6S(b1-4)Glc = target: Gal6S(b1-4)Glc
# How it was run: as §1
# GalNAc(a1-3)GalNAc = target: GalNAc(a1-3)GalNAc
# How it was run: as §1
# GlcNAc(b1-3)GalNAc = target: GlcNAc(b1-3)GalNAc
# How it was run: as §1
# [11] = target: GlcNAc(b1-3)[GlcNAc(b1-6)]Gal(b1-4)GlcNAc
# How it was run: as §1
# [12] = target: GlcNAc(b1-6)Gal(b1-4)GlcNAc
# How it was run: as §1
# [13] = target: Neu5Ac(a2-3)Gal(b1-3)GalNAc(b1-3)Gal(b1-4)GlcNAc
# How it was run: as §1
# [14] = target: Neu5Ac(a2-3)Gal(b1-3)GlcNAc
# How it was run: as §1
# [15] = target: Neu5Ac(a2-3)Gal(b1-3)GlcNAc(b1-3)Gal(b1-3)GlcNAc
# How it was run: as §1
# [16] = target: Neu5Ac(a2-3)Gal(b1-3)[Fuc(a1-4)]GlcNAc(b1-3)Gal(b1-4)[Fuc(a1-3)]GlcNAc
# How it was run: as §1
# [17] = target: Neu5Ac(a2-3)Gal(b1-3)[Neu5Ac(a2-3)Gal(b1-4)]GlcNAc
# How it was run: as §1
# [18] = target: Neu5Ac(a2-3)Gal(b1-3)[Neu5Ac(a2-6)]GalNAc
# How it was run: as §1
# [19] = target: Neu5Ac(a2-3)Gal(b1-4)GlcNAc6S
# How it was run: as §1
# [20] = target: Neu5Ac(a2-3)Gal(b1-4)[Fuc(a1-3)]GlcNAc(b1-3)Gal
# How it was run: as §1
# [21] = target: Neu5Ac(a2-3)Gal(b1-4)[Fuc(a1-3)]GlcNAc6S
# How it was run: as §1
# [22] = target: Neu5Ac(a2-3)GalNAc(b1-4)GlcNAc
# How it was run: as §1
# [23] = target: Neu5Ac(a2-6)Gal(b1-4)GlcNAc(b1-2)Man(a1-3)[GlcNAc(b1-2)Man(b1-4)GlcNAc(b1-2)Man(a1-6)]Man(b1-4)GlcNAc(b1-4)GlcNAc
# How it was run: as §1
# [24] = target: Neu5Ac(a2-6)GalNAc(b1-4)GlcNAc
# How it was run: as §1
# [25] = target: Neu5Gc(a2-3)Gal(b1-3)[Fuc(a1-4)]GlcNAc
# How it was run: as §1
# [26] = target: Neu5Gc(b2-6)Gal(b1-4)GlcNAc
# How it was run: as §1
binder,measurement,setting,value
B1,glycan array binding signal (z-score),[1],-0.321
same,glycan array binding signal (z-score),[2],0.241
same,glycan array binding signal (z-score),[3],-0.254
same,glycan array binding signal (z-score),[4],0.999
same,glycan array binding signal (z-score),[5],5.26
same,glycan array binding signal (z-score),[6],0.601
same,glycan array binding signal (z-score),[7],-0.78
same,glycan array binding signal (z-score),Fuc(b1-3)GlcNAc,-0.475
same,glycan array binding signal (z-score),Gal(a1-3)Gal(b1-3)GlcNAc,2.63
same,glycan array binding signal (z-score),Gal(a1-3)Gal(b1-4)GlcNAc,3.06
same,glycan array binding signal (z-score),Gal(b1-2)Gal,-0.362
same,glycan array binding signal (z-score),Gal(b1-3)Gal,-0.472
same,glycan array binding signal (z-score),Gal(b1-3)GlcNAc,0.168
same,glycan array binding signal (z-score),[8],-0.92
same,glycan array binding signal (z-score),[9],0.482
same,glycan array binding signal (z-score),[10],0.263
same,glycan array binding signal (z-score),Gal6S(b1-4)Glc,0.143
same,glycan array binding signal (z-score),GalNAc(a1-3)GalNAc,-0.708
same,glycan array binding signal (z-score),GlcNAc(b1-3)GalNAc,0.005
same,glycan array binding signal (z-score),[11],-0.357
same,glycan array binding signal (z-score),[12],-0.735
same,glycan array binding signal (z-score),[13],-0.471
same,glycan array binding signal (z-score),[14],0.527
same,glycan array binding signal (z-score),[15],0.595
same,glycan array binding signal (z-score),[16],-0.245
same,glycan array binding signal (z-score),[17],2.08
same,glycan array binding signal (z-score),[18],0.696
same,glycan array binding signal (z-score),[19],-0.011
same,glycan array binding signal (z-score),[20],-0.251
same,glycan array binding signal (z-score),[21],0.138
same,glycan array binding signal (z-score),[22],-1.14
same,glycan array binding signal (z-score),[23],2.17
same,glycan array binding signal (z-score),[24],-0.814
same,glycan array binding signal (z-score),[25],-0.827
same,glycan array binding signal (z-score),[26],0.767
